Only a selection was taken, and hits are over-represented in it overall.
Tb PYK inh = inhibitors of Trypanosoma brucei pyruvate kinase; Potency, µM (doses to about 76.8 µM), for inactives: top-dose activity, negative = inhibition, hits mostly inhibitors; TbPYK enzyme, Kinase-Glo Plus ATP luminescence, 45 min; 0.12% of 410,000 active; also: potency is read from the fitted curve at half-maximal effect; % is scaled to controls: 0 for no effect and ±100 for the full control effect; nearly all actives have a fitted effect of over 50% in size
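Quantitative HTS: titrated library compounds versus trypanosomal pyruvate kinase in TEA buffer (pH 7.2) containing KCl, MgCl2, BSA and Tween-20. Reactions were initiated with ADP, 130 uM final. Kinase-Glo Plus luminescence was read after 45 min at RT.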
Sm TGR inh = inhibitors of Schistosoma mansoni thioredoxin glutathione reductase; Potency, µM (highest dose often 114 µM), inactives show top-dose activity change, negative = inhibition, most hits filed as inhibitors; 3% of 360,000 active; purified TGR, DTNB reduction, TNB absorbance 405 nm; also: potency is read from the fitted curve at half-maximal effect; % is scaled to controls: 0 for no effect and ±100 for the full control effect; nearly all actives have a fitted effect of over 60% in size
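TGR 20 nM + NADPH 100 uM (dispensed conc.), cpd preinc 15 min RT; start with NADPH (500 uM addition) then DTNB (15 mM addition). Kinetic TNB absorbance, 405 nm filter. Four-parameter Hill fit across titration.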
LmPK inhibitor = inhibitors of Leishmania mexicana pyruvate kinase. Q27686. purified LmPK, Kinase-Glo ATP luminescence, 1 h. Potency, µM (highest dose often 57.5 µM), for the others: at the top dose activity change, negative = inhibition, most hits filed as inhibitors. 0.37% of 290,000 active; also: potency is read from the fitted curve at half-maximal effect; % is scaled to controls: 0 for no effect and ±100 for the full control effect
Target sequence (Q27686 whole entry, looked up): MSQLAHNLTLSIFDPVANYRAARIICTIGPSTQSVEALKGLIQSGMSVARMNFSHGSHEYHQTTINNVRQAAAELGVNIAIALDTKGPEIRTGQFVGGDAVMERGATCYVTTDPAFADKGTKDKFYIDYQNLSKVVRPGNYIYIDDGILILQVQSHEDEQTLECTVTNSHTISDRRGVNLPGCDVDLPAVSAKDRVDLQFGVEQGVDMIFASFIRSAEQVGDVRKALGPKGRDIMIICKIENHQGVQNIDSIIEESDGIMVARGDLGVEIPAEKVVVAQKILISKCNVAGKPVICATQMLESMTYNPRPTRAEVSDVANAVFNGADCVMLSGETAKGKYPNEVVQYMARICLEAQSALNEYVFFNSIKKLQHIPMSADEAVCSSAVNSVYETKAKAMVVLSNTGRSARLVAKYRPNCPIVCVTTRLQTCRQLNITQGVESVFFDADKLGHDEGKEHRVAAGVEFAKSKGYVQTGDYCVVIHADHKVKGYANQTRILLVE
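In 50 mM imidazole pH 7.2 with 7 mM MgCl2, LmPK (0.1 nM) turned over PEP (0.5 mM) and ADP (0.1 mM) for 1 h at room temperature. Luciferase read-out of ATP.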
Cycloheximide cs = affects cycloheximide protein synthesis inhibition readout, counter-screen; max response, %; 12% of 300,000 active; cell reporter, cycloheximide protein synthesis inhibition counterscreen; in the data active = max response mostly above about 13%, no sharp cut-off; inactive = mostly below about 14%; also: read at 38.3 µM for the half of the compounds with a filed dose; 0% is about no effect
Giardia FBPA inh = Giardia lamblia aldolase inhibition; A8B2U2; 0.71% of 290,000 active; purified Giardia FBPA; Potency, µM (series often up to 59.6 µM), inactives show at the highest dose activity, negative = inhibition, hits mostly inhibitors; also: potency is read from the fitted curve at half-maximal effect; % is scaled to controls: 0 for no effect and ±100 for the full control effect; nearly all actives have a fitted effect of over 55% in size
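Giardia FBPA (40 nM reagent) was preincubated 10 min at RT with compound (up to 57.5 uM final), then substrate plus GAPDH/TPI/NAD/arsenate coupling system with diaphorase/resazurin was added; resorufin fluorescence (525/598 nm) was read after 20 min.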
Shiga toxin inh = Shiga toxin inhibition | Vero cells, Shiga toxin protein synthesis inhibition reporter | inhibition, % at 38.7 µM | 9.2% of 290,000 active; in the data active = inhibition mostly above about 28%, no sharp cut-off; inactive = mostly below about 43%; also: 0% is about no effect
Numbers without * were called inactive; ? = inconclusive; . = no result given; [ ] = another dose, or the depositor's remark. Unless noted, calls follow the shape of the dose curve; as a rule, active = well fitted curve in the direction sought with a large enough effect; inconclusive = small, poorly fitted or top-dose-only effect, or another doubt; inactive = no such curve, though single readings can be large; an effect the other way counts as inactive or inconclusive.

SMILES	Tb PYK inh	Sm TGR inh	LmPK inhibitor	Cycloheximide cs	Giardia FBPA inh	Shiga toxin inh
Cc1cc(C)c(S(=O)(=O)N2CCOC2CNC(=O)C(=O)NCCCN2CCOCC2)c(C)c1 (stereo not drawn)	0.4%	?	-9.8%	34.6*	.	80.1*
COc1ncc2nc(-c3ccccc3)c(=O)n(CCC#N)c2n1	.	.	.	.	6.5%	.
COc1cccc(CNCCc2ccc3c(c2)OCO3)c1OC	7.9%	39.8µM*	-0.7%	-1.9	-24.5%	.
Cc1nnc(SCc2cccc([N+](=O)[O-])c2)s1	-4.2%	-15.6%	0.6%	18.2*	-13.8%	50.3
Cc1ccc(NC(=O)COc2ccccc2C(N)=O)cc1S(=O)(=O)N1CCCCCC1	1.0%	-9.8%	.	.	.	.
COC(=O)Cc1cc(=O)n2c(nc3ccccc32)[nH]1	0.4%	.	.	.	.	.
CC(=O)C(Sc1nn(C)c(=S)s1)C(=O)Nc1ccccc1 (stereo not drawn)	31.6µM*	25.1µM*	14.5%	51.2*	?	113.5*
CCc1c(C)sc(NC(=S)Nc2cccnc2)c1C(=O)OC	1.4%	?	5.5%	-1.8	?	21.9*
CCOc1ccc(S(=O)(=O)N(C(=O)c2ccncc2)c2ccc3oc(C)c(C(=O)OC)c3c2)cc1	-0.6%	1.1%	.	.	.	.
CC1(C)Cc2c(cnn2-c2ccccc2)C(NC(=O)CCCn2cncn2)C1 (stereo not drawn)	10.7%	-0.1%	1.3%	24.4*	.	28.8
CCN1CCN(C(c2ccc(OC)cc2)c2c(O)cc(C)n(CCOC)c2=O)CC1 (stereo not drawn)	-4.7%	10µM*	.	.	.	.
CNC(=O)c1ccsc1NC(=O)c1ccc2c(c1)CCCC2	0.3%	-5.8%	-8.6%	23.4*	-10.8%	34.9
CC(C)C(=O)Nc1ccc(NC(=O)c2cccs2)cn1	-4.4%	2.0%	-13.3%	49.9*	?	114.3*
COc1ccc(C2c3c(n(C)c4ccccc34)C(=O)N2CC(=O)Nc2ccc(Cl)cc2)cc1 (stereo not drawn)	5.0%[15.4 µM]	2.3%	.	.	.	.
O=C(CCSc1ccccc1)N1CCN(c2ccccc2)CC1	3.9%	.	3.4%	39.3*	6.3%	90.0*
O=C(Nc1ccc(OCC(=O)N2CCOCC2)cc1)Nc1cccc(Cl)c1	-3.0%	-17.5%	4.4%	14.0*	-4.7%	39.2*
Cc1cc(-n2c(C)cc(C(=O)CN3C(=O)C(=O)N(C)C3=O)c2C)no1	1.8%	.	.	.	.	.
CCC1(c2ccccc2)NC(=O)N(CC(=O)N(CC(=O)Nc2ccccc2C(F)(F)F)Cc2ccco2)C1=O (stereo not drawn)	5.6%	?	.	.	.	.
CCCc1cc(C(=O)Nc2ccc(C)cc2)no1	6.4%	?	-3.5%	33.9*	3.2%	126.8*
O=C(Nc1cccc(NC(=O)c2ccco2)c1)c1cccc(Br)c1	-4.4%	0.0%	-2.7%	20.5	5.6%	85.8*
Cc1ccc(-c2csc(N)n2)s1	-5.9%	-3.6%	-0.3%	22.6*	-28.8%	49.9
Nc1ncc(S(=O)(=O)NCc2cccc(Cl)c2)cn1	-8.5%	6.6%	.	.	.	.
COc1ccc(OCCSc2ncnc3nc[nH]c23)cc1	1.0%	0.0%	1.3%	37.0*	-22.2%	36.5
CCSCC1COC(c2cccn2Cc2ccc(C)cc2)=N1 (stereo not drawn)	-4.1%	-7.8%	-5.8%	38.7*	0.7%	91.1
COC(=O)c1sc(N/N=C/c2ccc(C(C)C)cc2)nc1C	0.7%	-16.7%	9.0%	12.0	5.2%	53.0*
SMILES	Tb PYK inh	Sm TGR inh	LmPK inhibitor	Cycloheximide cs	Giardia FBPA inh	Shiga toxin inh
O=C(NCCc1ccccc1)c1ccc2c(c1)CCN2S(=O)(=O)c1ccccc1	14.4%	-3.1%	.	.	.	.
COC(=O)c1sc2cccc(F)c2c1S(=O)(=O)Nc1ccc(C)cc1Cl	-29.9%	-0.4%	.	.	.	.
C(=N\Nc1nc2ccccc2[nH]1)/c1ccncc1	-1.2%	16.0%	0.7%[11.5 µM]	32.5*	2.8%	69.0*
Cc1ccc(C(=O)OCC(=O)Nc2ncc(Cl)cc2Cl)cc1NC(=O)c1ccco1	-4.1%	44.7µM*	2.5%	-1.8	2.4%	21.6
CC(=O)c1ccc(NC(=S)NC(=O)/C=C/c2ccco2)cc1	-1.3%	20µM*	8.0%	27.3*	-27.1%	.
N#CCCN/N=C(/Cc1nc2ccccc2[nH]1)c1ccc(Cl)cc1	.	-30.5%	-4.5%	29.8*	-7.6%	66.9*
COC(=O)c1sc(N2C(=O)C(O)=C(C(=O)c3ccc(C)o3)C2c2ccc([N+](=O)[O-])cc2)nc1C (stereo not drawn)	2.9%	-14.7%	-19.7%	39.0*	.	69.4*
Cc1ccc2nc(Nc3ccc(Br)cc3)nc(-c3ccccc3)c2c1	2.8%	-2.8%	.	.	.	.
CCCCCOC(=O)NCC(O)c1ccccc1 (stereo not drawn)	-3.0%	9.6%	-0.1%	67.8*	6.0%	85.9*
Cc1ccc(OCC(=O)Nc2ccc(-c3nc4ccc(C)cc4o3)cc2)cc1	-0.8%	1.9%	.	34.1*	.	79.9*
COc1cccc(NC(=O)Nc2nc(SC)ns2)c1	-2.4%	-19.3%	2.2%	53.8*	-28.3%	99.7*
CCNS(=O)(=O)c1ccc(NC(=O)c2ccc(Cn3cc([N+](=O)[O-])cn3)o2)cc1	-1.0%	-19.9%	5.1%	5.0	15.9%	22.7
COc1cc(Cl)c(C)cc1Nc1nc2ccccc2c2nnc(C)n12	9.8%[15.4 µM]	5.2%	.	.	.	.
CC(C)CNC(=O)c1cc(S(=O)(=O)N2CCOCC2)ccc1N1CCCC1	-4.6%	4.0%	-0.8%	-0.8	.	-7.5
S=c1[nH]c(-c2ccccc2)cn1/N=C/c1ccc(Br)cc1	-31.9%	10.4%	0.1%	19.7*	4.4%	35.8
O=C(Nc1ccccc1)C1=C[C@@H](C2CCCCC2)C[C@@H](OCCCCO)O1	-3.3%	-31.1%	3.8%	73.7*	-5.3%	172.4*
CC(=O)c1sc(N/N=C\c2ccc(N(C)C)cc2)nc1C	-0.7%	9.5%	-1.8%	31.0*	-15.9%	.
Cc1cc2c(cc1C)C(=O)C(Br)=C(N)C2=O	-4.9%	.	.	.	.	.
CCOC(=O)C(CCc1ccccc1)NC(C)C(=O)N1Cc2cc(OC)c(OC)cc2CC1C(=O)O (stereo not drawn)	2.3%	.	.	-2.4	-0.2%	-5.3
CCC(=O)Nc1ccc(NC(=S)NC(=O)/C=C/c2ccccc2)cc1	-5.4%	-22.6%	1.9%	5.3	1.8%	-7.2
Cc1nnc(SCC(=O)Nc2cccc(S(=O)(=O)NC3=NCCCCC3)c2)n1Cc1ccccc1	-1.1%	-0.2%	1.7%	-1.3	5.0%	-4.1
CCCCOC(=O)c1ccc(NC(=O)c2ccccc2OC)cc1	-10.5%	2.3%	-0.2%	7.3	-1.0%	29.0*
COc1c(OC(C)=O)ccc(/C=C/c2ccc3cccc(OCc4ccccc4)c3n2)c1[N+](=O)[O-]	3.2%	-3.0%	2.4%	34.8*	-1.3%	52.8*
O=C(NCc1ccccc1)c1ccc(CNS(=O)(=O)c2ccc(Br)cc2)cc1	3.3%	13.2%	.	.	.	.

Bioassay records from PubChem BioAssay.
